Source: PubChem BioAssay
TGFb inhibitor: qHTS for Inhibitors of TGF-b; HepG2 CAGA-GFP TGF-b/SMAD3 reporter, GFP fluorescence, 18 h; TGF-beta stimulated, 500 pg/mL final; Potency, µM (series often up to 46.1 µM), for the others: top-dose activity, negative = inhibition, usual class: inhibitors; 410,000 compounds, 1.2% hits; further: potency means the concentration at half of the fitted maximal effect; on the % scale 0 is the no-effect control and ±100 the full control effect; nearly all actives have a fitted effect of over 65% in size
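HEPG2 CAGA-GFP, 1000 cells/well; 2 h settle, 37 C; cpd via pin tool; TGF-b 500 pg/mL final; 18 h, 37 C; GFP imaging ex488/em500-530; %Activity normalised to -TGF-b and +DMSO controls; CRC fit, curve class.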
HepG2 viability: qHTS for Inhibitors of TGF-b: Cytotox Counterscreen; Potency, µM (highest dose often 46.1 µM), for the others: top-dose activity change, negative = cytotoxicity, hits mostly cytotoxic; AID 588856, 2011; HepG2 CAGA-GFP viability, ATP luminescence, 18 h; 410,000 compounds, 0.76% hits; further: potency means the concentration at half of the fitted maximal effect
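HepG2 CAGA-GFP cells (1000/well, DMEM with 1% FBS) received compound, then TGF-beta at 500 pg/mL final, and were incubated 18 hours at 37 degrees C. Viability was read by CellTiter-Glo luminescence. Media-only wells were set as complete cell-killing and DMSO as no toxicity.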
DRD3 antagonist: qHTS of D3 Dopamine Receptor Antagonist: qHTS. D(3) dopamine receptor (Homo sapiens), P35462. D3R cells, DiscoveRx beta-arrestin luminescence, antagonist mode; stronger effect = lower value. max response, negative = inhibition, %. 360,000 compounds, 2.5% hits; in the data active means max response below about -50%; inconclusive means no clear call, values can overlap the other calls; further: on the % scale 0 is the no-effect control and ±100 the full control effect
Target sequence (P35462 whole entry, looked up): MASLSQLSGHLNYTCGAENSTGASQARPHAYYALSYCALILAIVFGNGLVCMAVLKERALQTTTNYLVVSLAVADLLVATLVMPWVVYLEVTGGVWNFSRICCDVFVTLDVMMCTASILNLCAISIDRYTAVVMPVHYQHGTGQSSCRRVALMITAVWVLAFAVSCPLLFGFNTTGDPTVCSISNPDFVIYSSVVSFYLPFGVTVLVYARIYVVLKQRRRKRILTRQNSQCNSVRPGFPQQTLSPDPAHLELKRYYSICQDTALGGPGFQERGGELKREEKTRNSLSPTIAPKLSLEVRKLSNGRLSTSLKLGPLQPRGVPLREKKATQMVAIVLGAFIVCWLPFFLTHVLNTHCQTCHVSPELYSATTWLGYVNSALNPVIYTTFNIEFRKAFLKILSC
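Cells plated overnight at 1500 cells/well, then exposed to library compounds with dopamine controls for 90 minutes at 37 degrees C. DiscoveRx reagent added for 30–60 minutes at room temperature; luminescence read, quantitative HTS format.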
D3 ag: qHTS of D3 Dopamine Receptor Agonist: qHTS; D3R DiscoveRx beta-arrestin cells, luminescence, 90 min; max activation, %; 410,000 compounds, 0.58% hits; AID 652048, 2013; in the data active means max activation above about 30%; further: 0% is about no effect
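Agonist mode: compounds and dopamine controls were applied to plated cells for 90 min at 37 degrees C after an overnight attachment at 1500 cells/well. Luminescent read-out followed 30 - 60 minutes at room temperature with DiscoveRx detection reagent.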
ATXN2 expr inh: Primary qHTS for Inhibitors of ATXN expression. HEK-293 ATXN2-luciferase reporter, luminescence, 24 h. Potency, µM (top dose mostly 57 µM), for inactives: at the top dose activity change, negative = inhibition, most hits filed as inhibitors. 360,000 compounds, 0.72% hits. AID 1745845, 2022; further: potency means the concentration at half of the fitted maximal effect; on the % scale 0 is the no-effect control and ±100 the full control effect; nearly all actives have a fitted effect of over 55% in size
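ATXN2-luciferase reporter cells (luciferase flanked by upstream and downstream ATXN2 gene portions) were treated 24 h at 37 °C with compounds at up to 57 uM. SteadyGlo luminescence gave expression; GF-AFC fluorescence gave viability.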
ATXN viability: Viability Counterscreen for Primary qHTS for Inhibitors of ATXN expression; Potency, µM (top dose mostly 56.7 µM), most hits filed as cytotoxic; 400,000 compounds, 0.49% hits; S2 cells (HEK-293 line with an ATXN2-luciferase reporter) viability, CellTiter-Fluor protease fluorescence, 24 h; further: potency means the concentration at half of the fitted maximal effect; nearly all actives have a fitted effect of over 40% in size
An asterisk follows results filed as active; ! = repeats disagree. Hits are enriched below; roughly 4.8% of the tested compounds scored in any of these assays. Unless noted, the call rests on the fitted dose curve; in most records, active means well fitted curve in the direction sought with a large enough effect; inconclusive means small, poorly fitted or top-dose-only effect, or another doubt; inactive means no such curve, though single readings can be large; an effect the other way counts as inactive or inconclusive.

Screening Cc1c(C(=O)N2CCC(Cc3ccccc3)CC2)sc2ncnc(NCc3ccccn3)c12 returned ATXN viability inactive.
Cc1oc(-c2cccs2)nc1CN1CCC(c2ccccc2)CC1 was read as TGFb inhibitor 1%, HepG2 viability -4%, DRD3 antagonist -91*, D3 ag -27, ATXN2 expr inh 0% and ATXN viability inconclusive.
Screening C#CCN(C[C@@H]1[C@@H](OC(=O)NCc2ccccc2F)[C@@H](OC(=O)NCc2ccccc2F)Cn2c(=O)ccc(=O)n21)S(=O)(=O)c1ccc(C)cc1 returned TGFb inhibitor 11µM*, HepG2 viability 13µM*, DRD3 antagonist -27, D3 ag -17, ATXN2 expr inh 4µM* and ATXN viability 4µM*.
Cc1cccc(-n2ncc3c(Nc4ccc(Oc5ccc(Cl)cc5)cc4)ncnc32)c1 was read as TGFb inhibitor 31%, HepG2 viability 4%, D3 ag 3, ATXN2 expr inh inconclusive and ATXN viability inconclusive.
COc1ccc([C@H]2[C@@H]3C=CCC[C@@]3(C)C(=O)N2Cc2ccccc2)cc1Cl was read as TGFb inhibitor inconclusive, HepG2 viability -21%, DRD3 antagonist -55*, D3 ag -21, ATXN2 expr inh -31% and ATXN viability inactive.
`COc1ccc(CN2CCC3(CCC(CNC(=O)c4ccnn4C)O3)CC2)c(C)c1C` (stereo not given) gave ATXN viability inactive.
`Cc1cccc(C(=O)NCc2cn3cccc(C)c3n2)c1` gave TGFb inhibitor -15%, HepG2 viability 2% and D3 ag -21.
For CCOc1ccc(NC(=O)CCN2CCN(c3ccccc3)CC2)cc1 the results were TGFb inhibitor -5%, HepG2 viability -23%, DRD3 antagonist -52*, D3 ag 26, ATXN2 expr inh -2% and ATXN viability inconclusive.
`O=C(NCc1ccc(C(F)(F)F)cc1)c1ccc(-c2ccc(F)c(F)c2)c2ccoc12` gave TGFb inhibitor -3%, HepG2 viability -27%, DRD3 antagonist inconclusive, D3 ag -13, ATXN2 expr inh 8% and ATXN viability inactive.
`C=CS(=O)(=O)c1ccc(Oc2ccc(S(=O)(=O)C=C)cc2)cc1` gave TGFb inhibitor 0%, HepG2 viability 3.2µM*, DRD3 antagonist -91*, D3 ag -32, ATXN2 expr inh 8.9µM* and ATXN viability 5µM*.
CC(C)C[C@H]1CN([C@@H](Cc2ccc(O)cc2)CN2CCC[C@@H]2CN2C(=S)NC[C@@H]2Cc2ccccc2)C(=S)N1CCc1ccccc1 was read as TGFb inhibitor inconclusive, HepG2 viability -5%, DRD3 antagonist -1, D3 ag -18, ATXN2 expr inh inconclusive and ATXN viability inconclusive.
Cc1cccnc1C(NC(=O)C1CCN(Cc2ccc(Oc3ccccc3)cc2)CC1)c1ccc(F)cc1 (stereo not given) was read as TGFb inhibitor inconclusive, HepG2 viability -31%, DRD3 antagonist -67*, D3 ag -14, ATXN2 expr inh inconclusive and ATXN viability inconclusive.
`NS(=O)(=O)c1ccc(NC2=CC(=O)C(=O)c3ccccc32)cc1` gave TGFb inhibitor 8.9µM*, HepG2 viability -55%, DRD3 antagonist -53*, D3 ag -7, ATXN2 expr inh inconclusive and ATXN viability inactive.
`CN(CC(=O)N1CCN(Cc2ccccc2)CC1)S(=O)(=O)c1ccc(Br)cc1` gave TGFb inhibitor -6%, HepG2 viability -7%, DRD3 antagonist inconclusive, D3 ag -38, ATXN2 expr inh -11% and ATXN viability inactive.
